Laboratory results: ChEMBL document CHEMBL4513216, “Probing the Open Global Health Chemical Diversity Library for Multistage-Active Starting Points for Next-Generation Antimalarials” (ACS Infect Dis, 2020)
About 2,700 (4%) of roughly 68,000 compounds showed an effect of 50% or more. Only a selection was taken, and strong results are over-represented in it overall.

test system: Plasmodium berghei; test: Screen against P. berghei liver stage (PbLuc), transformed with Luciferase, at 2uM; assay type: functional, HepG2; details: tested at 2 uM

Row | Compound | INHIBITION
1 | O=C1O[C@@H]2CN(c3ccccn3)C[C@@H]2N1CCCc1ccc(F)cc1 | 12.55%
2 | Cc1ccc(CN(CCCn2ccnc2)Cc2c(F)cccc2F)s1 | 36.26%
3 | CCn1cc(Cl)c(C(=O)NCCCO)n1 | 12.84%
4 | O=C([C@H]1COC[C@H]2CN(C3CCCC3)C[C@H]21)N1CCOCC1 | 12.4%
5 | CC(C)N(C)CCC(=O)N1CCCC(c2ccc(C(=O)O)cc2)C1 (stereo not drawn) | -1.98%
6 | COc1cc(C(=O)NS(=O)(=O)c2cccc(C#N)c2)ccc1C | 23.92%
7 | CC(CNC(=O)CCCc1ccccn1)c1ccsc1 (stereo not drawn) | 18.85%
8 | CC(Cn1cccn1)NCc1nc(-c2cccs2)no1 (stereo not drawn) | 51.21%
9 | c1ccc(CCCN2CCCC2Cn2cncn2)cc1 (stereo not drawn) | 1.63%
10 | CCc1cnc(N2CC[C@H]3[C@@H]2CCC(=O)N3CC2CCOCC2)nc1 | 8.37%
11 | CN(C)C(=O)COCC1CN(Cc2ccsc2)Cc2nccn2C1 (stereo not drawn) | 15.44%
12 | Cc1cccc(C(C(=O)N(C)Cc2ccon2)N(C)C)c1 (stereo not drawn) | -2.69%
13 | CCN(CC)C1COc2c(cc(Br)c(C)c2C)C1=O (stereo not drawn) | 24.56%
14 | Cc1ccnc(C2CCN(C(=O)CCn3ncc4ccccc43)C2)n1 (stereo not drawn) | 72.83%
15 | Cc1ccc(C2COCCN2C(=O)c2ccc(F)c(F)c2)o1 (stereo not drawn) | 70.24%
16 | Cc1nc(CN2CCC(c3nc4cc(Cl)ccc4o3)CC2)oc1C | 29.16%
17 | CCOc1ccc(S(=O)(=O)N(C)Cc2cnn(CC)c2)cc1 | -44.7%
18 | Cc1ncsc1CN1C[C@@H]2CCCO[C@@H]2[C@H](N(C)C(C)C)C1 | -10.13%
19 | Cc1c(C(=O)NCCC(=O)N2CCOCC2)sc2ccc(F)cc12 | -6.64%
20 | Cc1cc(N2CCCC2c2nc(C)cc(CCC(=O)O)n2)ncn1 (stereo not drawn) | 27.81%
21 | Cc1cc(C)nc(C2(C)CCCN2CCO)n1 (stereo not drawn) | -8.85%
22 | CNC(=O)C1(c2cnccn2)CCCN1C(=O)Cc1ccsc1 (stereo not drawn) | 36.82%
23 | O=C(CCC(=O)NCc1cccc(Br)c1)NCCN1CCCC1 | -64.94%
24 | COCc1nnc(-c2cccc(C(=O)N(C)CC(C)(C)C)c2)o1 | 62.51%
25 | c1ccc(-c2nnn3c2COC(CNCC2CCOCC2)C3)cc1 (stereo not drawn) | 12.36%
26 | COc1ccc(CNc2cnn(CC(F)F)c2)cc1 | -15.93%
27 | CCN1CCCC1CNCc1cc2cc3c(cc2[nH]c1=O)OCCO3 (stereo not drawn) | 16.87%

Row | Compound | INHIBITION
28 | COC(=O)[C@@H]1C[C@H](NC(=O)c2cc(=O)[nH]c3ccc(C)cc23)CN1C | 76.07%
29 | Nc1nccnc1C1CN(C(=O)c2ccc3c(c2)OCO3)CCO1 (stereo not drawn) | 50.32%
30 | CCc1cc(NCCCN(C)C2CCCC2)ncn1 | 36.22%
31 | CCN(C)c1ncnc2c1CCN(Cc1ccc(OC)cc1)CC2 | 7.86%
32 | CC[C@@H]1N(Cc2ccsc2)CCC[C@]12CCC(=O)N2CCOC | -27.69%
33 | CC1(C)CN(C(=O)c2ncc(F)cc2F)CCC1(O)CN1CCOCC1 (stereo not drawn) | 31.97%
34 | Cn1nccc1C1CCN(CC(=O)NCC2CC2)CC1 | 7.71%
35 | COc1cc(CN(C)C(=O)Cc2c(C)nn(C)c2C)ccc1OC(F)F | -51.9%
36 | Cc1ncsc1CN1C[C@@H]2CN(Cc3cccnc3)CCO[C@@H]2C1 | 54.13%
37 | CCCOc1ccc(CNC2CCCc3c2cnn3CC)cc1OC (stereo not drawn) | 33.01%
38 | CC(C)CN1C(=O)CO[C@@H]2CN(C(=O)N(C)C)C[C@H]21 | -20.67%
39 | NC(=O)CCn1cc(CNCCCc2ccncc2)c2ccccc21 | 3.49%
40 | COCCc1noc(CN2CC(C)(c3ccccc3)CCC2=O)n1 (stereo not drawn) | -12.84%
41 | Cc1nc2c(c(NC3CC3)n1)CCN(C(=O)C1(C#N)CC1)CC2 | -5.44%
42 | COCCN1CCC2(CC1)CC(CC(N)=O)c1ccc(F)cc12 (stereo not drawn) | 53.06%
43 | CS(=O)(=O)NCc1cc(-c2cc(F)cc(F)c2)nc(N2CC[C@H](O)C2)n1 | 4.66%
44 | c1ccc(Cn2ccnc2CNCC2CCCN2c2cccnn2)cc1 (stereo not drawn) | 11.2%
45 | NCC1CCC2(CCN(C(=O)c3ccccn3)CC2)CO1 (stereo not drawn) | -5.44%
46 | CCC(CC)n1nc(C)cc1NC(=O)CC1CCOCC1 | -28.5%
47 | Cc1cn(CC(=O)NC2CCC3(CC2)OCCO3)c2ccccc12 | 70.17%
48 | Cc1cc(C)c(CNC(=O)Cc2ccc3c(c2)CCCC3)c(=O)[nH]1 | 4.18%
49 | CC(C)c1nc(CN(C)C2CCCN(c3cccnn3)C2)no1 (stereo not drawn) | -68.26%
50 | O=C(C1CCCCC1)N1C[C@@H]2CCN(c3cnccn3)C[C@@H]2C1 | 50.17%
51 | Cc1noc(C(C)N2CCN(Cc3nnc(C4CC4)o3)CC2)n1 (stereo not drawn) | -4.99%
52 | CC(NC(=O)N1CCN(c2cccs2)CC1)c1ccc(C#N)cc1 (stereo not drawn) | 16.79%
53 | CCCC(=O)N1CCC(C(=O)NCCN2CCC(C)CC2)CC1 | 20.43%
